From PubChem BioAssay (NCATS)
Several values for one entry are separate records, joined by “and”; a condition that tells them apart may be missing. Identical values can stand only once. Results filed as inconclusive are left out. A structure can be active in one record and inactive in another. Activity calls are given as the source filed them. Calls follow the shape of the dose curve; as a rule, active = well fitted curve in the direction sought with a large enough effect; inconclusive = small, poorly fitted or top-dose-only effect, or another doubt; inactive = no such curve, though single readings can be large; an effect the other way counts as inactive or inconclusive.

Columns and labels:
[1] = qHTS assay for measurement of the activity of small molecule inhibitors on Zika virus induced Caspase-3 activity in human astrocytoma cells (AID 1224859); conditions: SNB-19 ZIKV-induced caspase-3/7, luminescence, 6 h; series mostly up to 45.7 µM
Method in brief: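 Caspase activation in ZIKV-infected SNB-19 cells (2 FFU/cell, 6 h) measured by Caspase-Glo 3/7 luminescence after 30 min RT; compound pre-incubated 1 h; normalised to uninfected and infected controls.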

[2] = qHTS Screen of the MIPE 4.0 Collection Against Ewings Sarcoma (TC71) (AID 1259253); conditions: TC71 Ewing sarcoma viability, CellTiter-Glo, 48 h; series mostly up to 45.8 µM; also: nearly all actives have a fitted effect of over 40% in size; also: potency is read from the fitted curve at half-maximal effect
Method in brief: (§1)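 After a 4 h attachment period in RPMI/5% FBS, cells were pin-dosed with test compounds; DMSO served as negative and 9.2 uM bortezomib (final) as positive control. Luminescent CellTiter-Glo signal at 48 h defined viability.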

[3] = qHTS Screen of the MIPE 4.0 Collection Against Ewings Sarcoma (EW8) (AID 1259255); conditions: EW8 Ewing sarcoma viability, CellTiter-Glo, 48 h; series mostly up to 45.8 µM; also: nearly all actives have a fitted effect of over 35% in size; also: potency is read from the fitted curve at half-maximal effect
Method in brief: as §1

[4] = qHTS Screen of the MIPE 4.0 Collection Against Ewings Sarcoma (TC32) (AID 1259256); conditions: TC32 Ewing sarcoma viability, CellTiter-Glo, 48 h; series mostly up to 45.8 µM; also: nearly all actives have a fitted effect of over 45% in size; also: potency is read from the fitted curve at half-maximal effect
Method in brief: as §1

[5] = Identifying Small Molecule Inhibitors of Pancreatic Cancer Stem Cells (A2780, Spheroid) (AID 1259357); conditions: Potency: A2780 spheroid viability; series mostly up to 46.1 µM;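 also: compound exposure lasted 48 h before the ATP luminescence read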; also: potency is read from the fitted curve at half-maximal effect
Method in brief: (§2)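 Viability is scored by CellTiter-Glo luminescence 48 h after dosing, expressed as percent activity against vehicle and no-cell references. Spheroid formats rely on cells cultured 14 days in stem cell media beforehand.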

[6] = Identifying Small Molecule Inhibitors of Pancreatic Cancer Stem Cells (SN12C, Adherent) (AID 1259358); conditions: viability/growth inhibition; series mostly up to 46.1 µM;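 also: potency is read from the fitted curve at half-maximal effect; cell survival measured after 48 h of compound exposure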
Method in brief: (§3)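 Adherent (2D) versus sphere (3D) formats; spheres generated 14 d in SCM beforehand. Compound transferred by pin tool after 4 h, 48 h incubation, CellTiter-Glo endpoint.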

[7] = Identifying Small Molecule Inhibitors of Pancreatic Cancer Stem Cells (SN12C, Spheroid) (AID 1259360); conditions: Potency: SN12C spheroid viability; series mostly up to 46.1 µM; also: potency is read from the fitted curve at half-maximal effect
Method in brief: as §2

[8] = Identifying Small Molecule Inhibitors of Pancreatic Cancer Stem Cells (A278, Adherent) (AID 1259361); conditions: series mostly up to 46.1 µM;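 also: viability read after 48 h compound exposure; nearly all actives have a fitted effect of over 35% in size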
Method in brief: as §3

[9] = qHTS Screen of the MIPE 4.0 Collection Against Ewings Sarcoma (RDES) (AID 1259252); conditions: RD-ES Ewing sarcoma viability, CellTiter-Glo, 48 h; series mostly up to 45.8 µM; also: nearly all actives have a fitted effect of over 35% in size; also: potency is read from the fitted curve at half-maximal effect
Method in brief: as §1

[10] = P-glycoprotein substrates identified in KB-8-5-11 adenocarcinoma cell line, qHTS therapeutic library screen (AID 1346987); conditions: KB-8-5-11 (P-gp overexpressing) viability, CellTiter-Glo, 72 h; series mostly up to 44.5 µM; also: nearly all actives have a fitted effect of over 65% in size; also: potency is read from the fitted curve at half-maximal effect
Method in brief: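 In this qHTS, P-gp-rich KB-8-5-11 cells received library compounds across a concentration range. Viability was quantified by luminescence after 72 h at 37 degree C.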

[11] = NS1 protein of Zika virus - qHTS assay to identify small molecule inhibitors in human HEK 293 cells (AID 1347053); conditions: HEK293 ZIKV MR766 infection, NS1 TR-FRET, 24 h; series mostly up to 46.1 µM; also: nearly all actives have a fitted effect of over 55% in size; also: potency is read from the fitted curve at half-maximal effect
Method in brief: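 Compound-treated (1 h pre-infection) HEK 293 cells infected with ZIKV MR766, MOI = 0.5; after 24 h at 37 C, NS1 read by TR-FRET; data normalized to uninfected and infected controls.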

[12] = Identifying Small Molecule Inhibitors of Pancreatic Cancer Stem Cells (Panc1, Spheroid) (AID 1259359); conditions: Panc1 spheroid cancer stem cell viability; series mostly up to 46.1 µM;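 also: potency is read from the fitted curve at half-maximal effect; compound exposure lasted 48 h before reading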
Method in brief: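 Monolayer and spheroid cultures are compared. Spheroids form over 14 days in stem cell medium on hydrogel-coated low-attachment plates, then are exposed to compound for 48 h before CellTiter-Glo luminescence.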

[13] = Identifying Small Molecule Inhibitors of Pancreatic Cancer Stem Cells (Panc1, Adherent) (AID 1259362); conditions: Potency: viability; series mostly up to 46.1 µM; also: potency is read from the fitted curve at half-maximal effect
Method in brief: as §3

[14] = P-glycoprotein substrates identified in KB-3-1 adenocarcinoma cell line, qHTS therapeutic library screen (AID 1346986); conditions: KB-3-1 parental cells viability, CellTiter-Glo, 72 h; series mostly up to 44.5 µM; also: nearly all actives have a fitted effect of over 60% in size;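 also: potency is read from the fitted curve at half-maximal effect; potency is for cytotoxicity meaning loss of cell viability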
Method in brief: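 Dose-response cytotoxicity, KB-3-1 vs P-gp-high KB-8-5-11, no colchicine in assay medium. Read: CellTiter-Glo at 72 h.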

[15] = qHTS assay to identify small molecule inhibitors of chordoma cells - UCH-1 (AID 1259355); conditions: UCH-1 chordoma viability, CellTiter-Glo, 48 h, combination, with auranofin plus four topoisomerase inhibitors; series mostly up to 46.1 µM; also: nearly all actives have a fitted effect of over 55% in size
Method in brief: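 800 cells/well, overnight attach; compounds pinned at 15 concs, then auranofin/camptothecin/doxorubicin/rubitecan/topotecan combo added; 48hr 37 C, 5% CO2; CellTiter-Glo, 30min RT, luminescence.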

In the case of CN(C)CCCN=c1c2ccccc2n(C)c2[nH]c(=O)n(C)c(=O)c12, the Potency [1] is reported as “inactive”, the Potency [2] is reported as 10.5 µM (active) and the Potency [3] is reported as 1.18 µM (active). The Potency [4] was 2.96 µM (active), the Potency [5] was “inactive” and the Potency [6] was 20.9 µM (active). The Potency [7] was “inactive” and the IC50 (viability decrease) [8] was 11.8 µM (active).

For O=C(CCCCCCC(=O)Nc1ccc([C@H]2O[C@@H](CSc3nc(-c4ccccc4)c(-c4ccccc4)o3)C[C@@H](c3ccc(CO)cc3)O2)cc1)NO, the Potency [1] was “inactive”, the Potency [9] was 7.43 µM (active) and the Potency [2] was 13.2 µM (active). For the same compound, the Potency [4] was 13.2 µM (active), the Potency [10] was 11.8 µM (active) and inactive and the Potency [11] was “inactive”.

With Cc1[nH]nc2ccc(-c3cncc(OC[C@@H](N)Cc4ccccc4)c3)cc12 the Potency [1] was “inactive”, the Potency [9] was 2.09 µM (active) and the Potency [2] was 1.48 µM (active). The Potency [4] was 2.96 µM (active), the Potency [12] was 9.35 µM (active) and the Potency [7] was 18.7 µM (active). The IC50 (viability decrease) [8] was 0.935 µM (active), the Potency [13] was 4.69 µM (active) and the Potency [10] was 2.35 µM (active) and 1.16 µM (active). For the same compound, the Potency [11] was 8.33 µM (active).

For Cc1cn2c(-c3cn[nH]c3)cnc2c(Nc2ccc(C(=O)N3CCNCC3)cc2F)n1, the Potency [1] was “inactive”, the Potency [9] was 16.6 µM (active) and the Potency [2] was 18.7 µM (active). The Potency [4] was 13.2 µM (active), the Potency [10] was “inactive” and the Potency [11] was “inactive”.

In the case of CC(C)[C@H](C(=O)Nc1ccc(C(=O)NO)cc1)c1ccccc1, the Potency [1] is reported as “inactive”, the Potency [9] is reported as 0.833 µM (active) and the Potency [2] is reported as 0.662 µM (active). For the same compound, the Potency [4] was 0.526 µM (active), the IC50 (viability decrease) [8] was 0.833 µM (active) and the Potency [13] was 0.418 µM (active). For the same compound, the Potency [10] was 1.48 µM (active).

In the case of COc1ccc2c(OCc3nnc4ccc(-c5ccccc5)nn34)ccnc2c1, the Potency [1] is reported as “inactive”, the Potency [9] is reported as “inactive” and the Potency [2] is reported as “inactive”. For the same compound, the Potency [4] was “inactive”, the Potency [10] was “inactive” and the Potency [11] was “inactive”.

In the case of CCCCc1nc2cc(C=CC(=O)NO)ccc2n1CCN(CC)CC, the Potency [1] is reported as “inactive”, the Potency [9] is reported as 0.187 µM (active) and the Potency [2] is reported as 0.372 µM (active). For the same compound, the Potency [4] was 0.0935 µM (active), the IC50 (viability decrease) [8] was 1.18 µM (active) and the Potency [10] was 7.43 µM (active). For the same compound, the Potency [11] was “inactive”.

For C[C@@H](Oc1cc(-n2cnc3ccc(CN4CCN(C)CC4)cc32)sc1C(N)=O)c1ccccc1C(F)(F)F, the Potency [1] was “inactive”, the Potency [9] was 0.0935 µM (active) and the Potency [2] was 0.0743 µM (active). For the same compound, the Potency [4] was 0.0743 µM (active), the Potency [5] was “inactive” and the IC50 (viability decrease) [8] was 0.0187 µM (active). For the same compound, the Potency [13] was 0.0037 µM (active), the Potency [10] was 0.118 µM (active) and the Potency [11] was 0.059 µM (active).

With CNc1nccc(-c2cccnc2Oc2cc(C(=O)Nc3cccc(C(F)(F)F)c3)ccc2C)n1 the Potency [1] was “inactive”, the Potency [9] was 4.18 µM (active) and the Potency [2] was 16.6 µM (active). For the same compound, the Potency [4] was 16.6 µM (active), the Potency [7] was 18.7 µM (active) and the Potency [14] was “inactive”. For the same compound, the Potency [10] was “inactive and 16.4 µM (active)”.

In the case of Nc1ccc(C(=O)c2cc3c(ccc4ccccc43)[nH]2)cc1, the Potency [1] is reported as “inactive”, the Potency [9] is reported as 2.64 µM (active) and the Potency [2] is reported as 3.32 µM (active). The Potency [4] was 1.87 µM (active), the Potency [5] was 2.09 µM (active) and the Potency [7] was “inactive”. For the same compound, the Potency [13] was 2.96 µM (active), the Potency [10] was 1.18 µM (active) and the Potency [11] was 18.7 µM (active).

With CC1(C)CC(=O)c2c(C(F)(F)F)nn(-c3ccc(C(N)=O)c(NC4CCC(OC(=O)CN)CC4)c3)c2C1 (configuration not stated) the Potency [1] was “inactive”, the Potency [9] was 0.166 µM (active) and the Potency [2] was 0.166 µM (active). The Potency [4] was 0.132 µM (active), the Potency [10] was 662 nM (active) and 820 nM (active) and the Potency [11] was “inactive”.

For CC=CC1=C(C(=O)O)N2C(=O)[C@H](NC(=O)[C@H](N)c3ccc(O)cc3)[C@@H]2SC1, the Potency [1] was “inactive”, the Potency [2] was “inactive” and the Potency [3] was “inactive”. For the same compound, the Potency [4] was “inactive”, the Potency [15] was “inactive” and the Potency [10] was “inactive”. For the same compound, the Potency [11] was “inactive”.

In the case of CCCCCN(CCC12CC3CC(CC(C3)C1)C2)C(=O)NCCCc1ccncc1, the Potency [1] is reported as “inactive”, the Potency [9] is reported as 16.6 µM (active) and the Potency [2] is reported as 18.7 µM (active). For the same compound, the Potency [4] was 14.8 µM (active), the Potency [7] was “inactive” and the Potency [10] was 16.4 µM (active). For the same compound, the Potency [11] was “inactive”.

For CCCCN1CCC(CNC(=O)c2c3n(c4ccccc24)CCCO3)CC1, the Potency [1] was “inactive”, the Potency [9] was 8.33 µM (active) and the Potency [2] was 9.35 µM (active). For the same compound, the Potency [4] was 13.2 µM (active), the Potency [7] was “inactive” and the IC50 (viability decrease) [8] was “inactive”. The Potency [13] was “inactive”.

In the case of O=C(O)C1(Cc2cccc(Nc3nccs3)n2)CCC(Oc2cccc(Cl)c2F)CC1 (configuration not stated), the Potency [1] is reported as “inactive”, the Potency [9] is reported as 4.69 µM (active) and the Potency [2] is reported as 1.66 µM (active). For the same compound, the Potency [4] was 0.372 µM (active), the Potency [14] was 517 nM (active) and the Potency [10] was 0.411 µM (active). For the same compound, the Potency [11] was “inactive”.

In the case of COc1cc2c(Oc3ccc(-c4cnc(Nc5ccc(F)cc5)n(C)c4=O)cc3F)ccnc2cc1OCCCN1CCOCC1, the Potency [1] is reported as “inactive”, the Potency [9] is reported as 20.9 µM (active) and the Potency [2] is reported as 20.9 µM (active). For the same compound, the Potency [4] was 11.8 µM (active), the Potency [6] was 5.9 µM (active) and the Potency [12] was 11.8 µM (active). For the same compound, the IC50 (viability decrease) [8] was 3.72 µM (active) and the Potency [10] was 13.2 µM (active).

With Cc1coc2c1C(=O)C(=O)c1c-2ccc2c1CCCC2(C)C the Potency [1] was “inactive”, the Potency [9] was “inactive” and the Potency [2] was “inactive”. The Potency [4] was 0.0037 µM (active) and the Potency [11] was “inactive”.
